Data from PubChem BioAssay AID1053133 (Broad Institute, 2014).
“And” between values parts separate entries of the source, which are not always exact repeats. Equal values may be shown once. Screen size: about 89,000 compounds; about 10 (0.01%) were called active. Not shown: some 10% with an inconclusive outcome. Rule as the data show it: active = activity change below about -37% (passing the limit was not always enough); inconclusive = no clear call, values can overlap the other calls; tested in A549 cells. The list is a sample of the results.

experiment: blocks a specific stage of Vaccinia orthopoxvirus infection, primary screen, cell-based, single point (AID 1053133); settings: Vaccinia-infected cells, mCherry/Venus stage reporter fluorescence, stronger effect = lower value, concentration not given here; activity change (Venus): measured here: Venus reporter, other viral stage

SMILES | activity change (Venus) | activity change (mCherry)
CCC(=O)N1CCC2(CC1)CN(S(C)(=O)=O)[C@@H](CO)c1c2c2ccc(OC)cc2n1C | 7.75% | 14.3% (inactive)
CC(C)CC#Cc1ccc2c(c1)O[C@H](CN(C)C(=O)Cc1cccnc1)[C@H](C)CN([C@@H](C)CO)S2(=O)=O | -21.5% | -32.3% (inactive)
O=C(Cc1ccccn1)N[C@H]1CC[C@H](CCn2cc(-c3ccc(F)cc3)nn2)O[C@H]1CO | 1.48% | 5.56% (inactive)
NCC[C@@H]1CC[C@@H](NC(=O)C2CCCC2)[C@H](CO)O1 | 0.29% | -7.04% (inactive)
COc1ccc(NC(=O)Nc2ccc3c(c2)C(=O)N([C@@H](C)CO)C[C@H](C)[C@H](CN(C)S(=O)(=O)c2ccccc2)OCCCC[C@@H](C)O3)cc1 | -1.69% | -0.413% (inactive)
C[C@@H]1CN([C@H](C)CO)C(=O)c2cc(-c3ccccc3)cnc2O[C@H]1CN(C)C(=O)NC1CCCC1 | -2.73% | 1.1% (inactive)
CCC(=O)N1CCC2(CC1)CN(Cc1cc(F)ccc1F)[C@@H](CO)c1c2c2ccc(OC)cc2n1C | -2.18% | 15.8% (inactive)
O=C(C[C@H]1CC[C@@H]2[C@H](COC[C@H](O)CN2C(=O)c2ccc3c(c2)OCO3)O1)NC1CCC1 | 9.5% | 3.32% (inactive)
O=C(Nc1ccccc1F)N[C@H]1CC[C@@H](CCNS(=O)(=O)c2ccc(F)cc2)O[C@@H]1CO | -12.7% | -16.7% (inactive)
O=C(C[C@H]1C=C[C@H](NC(=O)Nc2cc(F)ccc2F)[C@H](CO)O1)Nc1ccccc1 | -0.0195% | -4.16% (inactive)
COc1ccc2c3c(n(C)c2c1)[C@@H](CO)N(C(=O)c1ccc(F)cc1)CC31CN(C(=O)c2ccc(F)cc2)C1 | -9% | -10.3% (inactive)
COc1cccc(-c2ccc(CC[C@H]3O[C@H]4CC[C@@H](CO)O[C@H]4C[C@@H]3NS(C)(=O)=O)cc2)c1 | -32% | -32.8% (inactive)
O=C(C[C@@H]1CC[C@H]2[C@@H](COC[C@H](O)CN2Cc2ccc(F)cc2)O1)N1CCc2ccccc2C1 | -6.62% | -6.87% (inactive)
CN(C)CC(=O)N1[C@H](CO)[C@@H](c2ccc(-c3cccc(C(=O)N(C)C)c3)cc2)[C@@H]1C#N | -1.53% | 8.67% (inactive)
O=C(c1ccncc1)N1C[C@H]2[C@@H](c3ccccc31)[C@H](CO)N2C(=O)Nc1ccc(F)cc1 | 5.09% | 11% (inactive)
COCC(=O)Nc1ccc2c(c1)C(=O)N(C)[C@@H]1CC[C@H](CC(=O)NCC3CC3)O[C@H]1CO2 | 3.16% | 15.4% (inactive)
O=C(c1ccncc1)N1C[C@H]2[C@@H](c3ccccc31)[C@H](CO)N2C(=O)c1ccccn1 | 2.97% | 10.6% (inactive)
COc1ccc2c3c([nH]c2c1)[C@@H](CO)N(Cc1ccccc1F)CC31CN(C(=O)C2CC2)C1 | 19.6% | 12.9% (inactive)
CCCN(C)C[C@@H]1Oc2ncc(-c3cccc(C(=O)N(C)C)c3)cc2C(=O)N([C@H](C)CO)C[C@@H]1C | 1.46% | 23.1% (inactive)

SMILES | activity change (Venus) | activity change (mCherry)
C[C@@H]1CN([C@@H](C)CO)S(=O)(=O)c2ccc(-c3ccc(F)cc3)cc2O[C@@H]1CN(C)CC1CC1 | -14.3% | -33.2% (inactive)
Cn1cnc(S(=O)(=O)N2C[C@@H]3N[C@H](C2)C3c2ccc(/C=C/c3ccccc3)cc2)c1 (stereo partly specified) | 2.7% and -14.5% | 7.98% (inactive) and -24.7% (inactive)
C[C@H](CO)N1C[C@H](C)[C@@H](CN(C)C(=O)Cc2ccncc2)Oc2ncc(C3=CCCCC3)cc2C1=O | -16% | -18.8% (inactive)
CCC(=O)N1CC2(C1)[C@H](c1ccccc1)[C@@H](CO)N2C(=O)c1ccccc1 | -1.49% | -4.89% (inactive)
COc1ccc(-c2ccc3n(c2=O)C[C@@H]2[C@@H](CO)[C@H](C(=O)Nc4ccccc4)[C@H]3N2C)cc1 | 4.65% | -0.0885% (inactive)
CO[C@H]1CN(C)C(=O)c2ccc(NC(=O)c3ccno3)cc2OC[C@@H](C)N(S(C)(=O)=O)C[C@H]1C | 16.7% | 24.5% (inactive)
Cc1ccc(F)cc1S(=O)(=O)N[C@@H]1CCN(Cc2ccc(-c3ccccc3)cc2)C1 | -24.3% | -23.2% (inactive)
C[C@@H](NC(=O)C[C@H]1C[C@@H]2c3cc(NC(=O)Nc4ccccc4F)ccc3O[C@@H]2[C@H](CO)O1)c1ccccc1 | 0.165% | 4.14% (inactive)
O=C(C[C@@H]1C[C@H]2c3cc(NC(=O)NC4CCCCC4)ccc3O[C@H]2[C@H](CO)O1)NCc1ccncc1 | 10.9% | -4.22% (inactive)
COc1ccccc1NC(=O)N(C)C[C@H]1Oc2cc(Br)ccc2S(=O)(=O)N([C@H](C)CO)C[C@@H]1C | -7.91% and 3.04% | -12.3% (inactive) and -2.64% (inactive)
O=C(C[C@@H]1CC[C@@H]2[C@H](COC[C@H](O)CN2C(=O)C2CC2)O1)NCc1ccncc1 | -2.42% | 0.733% (inactive)
COCC#Cc1ccc2c(c1)O[C@@H](CN(C)C(=O)Nc1ccccc1F)[C@H](C)CN([C@H](C)CO)S2(=O)=O | 11.6% | 9.91% (inactive)
CN1C(=O)c2cc(NC(=O)c3ccccc3)ccc2OC[C@H]2O[C@@H](CC(=O)O)CC[C@@H]21 | 4.29% | 9.5% (inactive)
O=C(c1ccccn1)N1CC2(C1)[C@H](c1ccccc1)[C@H](CO)N2C(=O)C1CCCC1 | -9.04% | -13.9% (inactive)
Cc1noc(C)c1NC(=O)N[C@@H]1CC[C@H](CC(=O)Nc2ccccc2)O[C@H]1CO | 10.3% | 4.56% (inactive)
COc1ccc2c3c([nH]c2c1)[C@@H](CO)N(C(=O)c1cccc(F)c1)CC31CN(C(C)=O)C1 | -6.3% | 16.8% (inactive)
CCC(=O)Nc1ccc2c(c1)OC[C@@H](C)N(Cc1ccccn1)C[C@H](C)[C@@H](OC)CN(C)C2=O | 5.46% | 6.05% (inactive)
C[C@@H]1CN([C@H](C)CO)S(=O)(=O)c2ccc(C#CCC3CCCC3)cc2O[C@H]1CN(C)Cc1ccc(C(=O)O)cc1 | -4.35% | 11.2% (inactive)
O=C(C[C@H]1CC[C@@H]2[C@H](COC[C@@H](O)CN2CC2CC2)O1)NCC1CC1 | 15.8% | 11.7% (inactive)
